BoNT F protease – BoNT F light chain protease inhibition; Multiplex microsphere protease cleavage assay, flow cytometry; inhibition, % at 10 µM; 0.22% of 360,000 active; in the data active means inhibition above about 35%, passing the limit was not always enough; inconclusive means no clear call, values can overlap the other calls; further: plate controls were buffer without enzyme for full effect and enzyme alone for no effect
Bead autofluor – flagged as autofluorescent in microsphere protease counterscreen; compound autofluorescence counterscreen, microsphere flow cytometry; stronger effect = higher value; 3.1% of 360,000 active; fluorescence intensity (test concentration not listed); in the data active means fluorescence intensity above about 16000; inconclusive means no clear call, values can overlap the other calls
MazEF act – MazEF (E. coli) toxin RNase activation; AID 504720; 0.32% of 350,000 active; activation, % at 20 µM; FAM/BHQ RNA-DNA oligo cleavage fluorescence, 5 h; P0AE70; in the data active means activation above about 50%
BoNT A protease – blocks Botulinum neurotoxin A light chain protease | inhibition, % at 10 µM | multiplex microsphere protease substrate cleavage, flow cytometry | 0.17% of 360,000 active; further: plate controls were buffer without enzyme for full effect and enzyme alone for no effect
Anthrax LF prot – anthrax lethal factor protease inhibition; P15917; multiplex microsphere protease cleavage assay, LF; inhibition, % at 10 µM; 0.12% of 360,000 active; further: plate controls were buffer without enzyme for full effect and enzyme alone for no effect
The depositor's hits bear a star. Hits are enriched below; roughly 3.7% of the tested compounds scored in any of these assays. Unless noted, no stated cut-off is given here; in the data, active means inhibition above about 30%; inconclusive means no clear call, values can overlap the other calls; inactive means below that.

`O=C(CSc1nnc(-c2cccc(Cl)c2)o1)Nc1ccc2c(c1)OCCO2` gave BoNT F protease -1.0, Bead autofluor 22299*, MazEF act 0.3, BoNT A protease inconclusive and Anthrax LF prot -5.2.
`O=C(c1ccco1)N1CCCC(c2nc(-c3ccc(S(=O)(=O)NCc4ccccc4)cc3)no2)C1` (configuration not stated) gave BoNT F protease 0.9, Bead autofluor 22212*, MazEF act -4.8, BoNT A protease 2.1 and Anthrax LF prot 0.5.
For COC(=O)c1sc(NC(=O)c2c(C)noc2C)nc1C the results were MazEF act 3.8.
Screening CCOC(=O)N1CCN(C(=O)C(CC)c2ccccc2)CC1 (configuration not stated) returned BoNT F protease 8.8, Bead autofluor 10325, MazEF act 0.8, BoNT A protease 0.9 and Anthrax LF prot -1.0.
For CCCc1ccc(C(=O)N2CCN(c3ccccc3OCC)CC2)cc1 the results were BoNT F protease -8.5, Bead autofluor 25022*, MazEF act -5.2, BoNT A protease -2.7 and Anthrax LF prot -0.5.
`CC(C)(C)NC(=O)NC(=O)CN1CCN(S(=O)(=O)c2ccccc2)CC1` gave BoNT F protease -58.1, Bead autofluor 16805*, MazEF act 3.0, BoNT A protease -12.6 and Anthrax LF prot -10.2.
`CCOC(=O)/C=c1\s/c(=C\c2c(OCC)ccc3ccccc23)c(=O)n1CC(=O)NCC1CCCO1` (configuration not stated) gave BoNT F protease 5.4, Bead autofluor 2762, MazEF act -16.9, BoNT A protease 0.2 and Anthrax LF prot -3.2.
For COc1ccc(S(=O)(=O)Nc2ccc3c(c2)C(=O)N([C@H](C)CO)C[C@H](C)[C@@H](CN(C)Cc2ccncc2)OCCCC[C@@H](C)O3)cc1 the results were BoNT F protease -5.7, Bead autofluor 3568, MazEF act -31.1, BoNT A protease -0.4 and Anthrax LF prot -1.4.
S=C(Nc1ccc2c(c1)OCO2)NC1CCN(Cc2ccccc2)CC1 was read as BoNT F protease -2.8, Bead autofluor 20636*, MazEF act -0.4, BoNT A protease -0.2 and Anthrax LF prot -0.5.
Screening CC(C)C(=O)Nc1cccc(C(=O)Nc2ccc(S(=O)(=O)N3CCOCC3)cc2)c1 returned BoNT F protease 4.0, Bead autofluor 4000, MazEF act 160.4*, BoNT A protease -1.0 and Anthrax LF prot -2.8.
For CCc1nc(SCC(=O)Nc2ccc3c(c2)OCCO3)c2oc3ccccc3c2n1 the results were BoNT F protease 5.1, Bead autofluor 2148, MazEF act -15.2, BoNT A protease -0.3 and Anthrax LF prot -1.3.
O=C1NC(c2ccc(Br)cc2)Nc2sc3c(c21)CCC3 (configuration not stated) was read as BoNT F protease 1.8, Bead autofluor 22598*, MazEF act -12.0, BoNT A protease 1.0 and Anthrax LF prot -3.9.
`COCCNc1c2c(nc3c(-c4ccccc4)c(C)nn13)CCCC2` gave BoNT F protease -2.3, Bead autofluor 23437*, MazEF act 2.9, BoNT A protease -2.0 and Anthrax LF prot -1.8.
Screening CN(CC(=O)O)S(=O)(=O)c1ccc(F)cc1 returned BoNT F protease -9.3, Bead autofluor 10317, MazEF act -14.0, BoNT A protease 0.1 and Anthrax LF prot 0.0.
`COc1cc(C(=O)N2CCCCC2c2cc(C(=O)Nc3ccccc3)no2)cc(OC)c1C` (configuration not stated) gave BoNT F protease -11.0, Bead autofluor 3589, BoNT A protease -1.0 and Anthrax LF prot 0.0.
`CCNC(=S)NNC(=O)c1cccn(Cc2ccc(Cl)cc2)c1=O` gave BoNT F protease -2.3, Bead autofluor 22835*, MazEF act -13.0, BoNT A protease 1.1 and Anthrax LF prot -0.1.
For Oc1ccc(Cl)cc1C1=NCCNC(C(F)(F)C(F)F)=C1 the results were BoNT F protease 1.3, Bead autofluor 22480*, MazEF act 9.8, BoNT A protease 0.1 and Anthrax LF prot -1.9.
For C=CCNC(=O)c1cc2sccc2n1C the results were BoNT F protease 5.3, Bead autofluor 3518, MazEF act 9.8, BoNT A protease 0.1 and Anthrax LF prot -0.2.
`CC(C)(CN1CCCN(CC(C)(C)C(=O)O)C1=O)C(=O)O` gave BoNT F protease -4.4, Bead autofluor 3627, MazEF act 6.1, BoNT A protease -0.8 and Anthrax LF prot -6.8.
For COc1ccc(C(=O)N2CCCC(C(N)=O)C2)cc1S(=O)(=O)N1CCOCC1 (configuration not stated) the results were BoNT F protease 0.7, Bead autofluor 3817, MazEF act 7.6, BoNT A protease -0.3 and Anthrax LF prot -1.5.
`CN(C)CC1(c2ccccc2)CCCC1` gave BoNT F protease -4.1, Bead autofluor 17486*, MazEF act -1.5, BoNT A protease -2.3 and Anthrax LF prot -0.6.
Screening Nc1ccc(/C=C/c2ccc3ncccc3c2)cc1 returned BoNT F protease 7.1, Bead autofluor 4114, MazEF act 7.2, BoNT A protease 0.6 and Anthrax LF prot 0.5.
For COc1ccc(Br)c(Cn2c(C)c(C(=O)NCc3ccccc3C(F)(F)F)sc2=O)c1 the results were BoNT F protease -2.5, Bead autofluor 4924, BoNT A protease -0.1 and Anthrax LF prot -2.0.
Cn1c(-c2ccc(F)cc2)cnc1NCc1ccccc1 was read as BoNT F protease -5.9, Bead autofluor 17208*, MazEF act -4.4, BoNT A protease -3.4 and Anthrax LF prot -4.4.
`CCOC(=O)C(NC(=O)CC(C)C)(Nc1cc(C)on1)C(F)(F)F` (configuration not stated) gave BoNT F protease -1.0, Bead autofluor 22923*, MazEF act 0.5, BoNT A protease -1.5 and Anthrax LF prot -2.4.
`O=C(CCSCCc1ccccn1)Nc1ccc(Cl)cn1` gave BoNT F protease 1.1, Bead autofluor 20129*, MazEF act 6.7, BoNT A protease inconclusive and Anthrax LF prot 4.4.
`CCN(CC)c1ccc(N=Cc2ccc(N(CC)CC)cc2O)cc1` gave BoNT F protease 7.2, Bead autofluor 22151*, MazEF act 162.2*, BoNT A protease inconclusive and Anthrax LF prot -3.6.
`Cc1ccc(NC(=O)c2ocnc2C)cc1Cl` gave BoNT F protease 3.8, Bead autofluor 7998, MazEF act 7.3, BoNT A protease -0.2 and Anthrax LF prot -0.6.
Cn1sccc1=O was read as BoNT F protease 3.3, Bead autofluor 6257, MazEF act 8.3, BoNT A protease 0.7 and Anthrax LF prot 0.6.
Screening COc1cccc(-c2nnc3n2N=C(C(C)(C)C)CS3)c1 returned BoNT F protease -1.6, Bead autofluor 23357*, MazEF act 8.4, BoNT A protease -0.1 and Anthrax LF prot 1.5.
